Compounds with a hit are over-represented: about 2.8% of the library has one in this group of screens.
GLP1R cytotox = cytotoxicity counter-screen for GLP-1 receptor inverse agonists. hit rate 0.13% among 410,000. AID 624418. Potency, µM (top dose mostly 38.3 µM), without a hit: top-dose activity change, negative = inhibition, usual class: inhibitors. HEK293 cAMP-luciferase reporter cells, luminescence, 24 h;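 also: loss of luciferase light is scored as toxicity; % is scaled to controls: 0 for no effect and ±100 for the full control effect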
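MLSMR compounds, 24 hr on cells at 37 deg C/5% CO2; luminescence after luciferase reagent (12 min RT). Inhibition counted as the undesired cytotoxic outcome.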
Mito fusion act = inhibitors of mitochondrial division or activators of mitochondrial fusion; S. cerevisiae fusion-defective mutant growth rescue, CellTiterGlo 48 h; Potency, µM (doses to about 46.1 µM), inactives show at the highest dose growth rescue (activation), actives largely listed as activators; hit rate 0.23% among 320,000; also: % of control where 0% means no effect; nearly all actives have a fitted effect of over 45% in size
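Read-out: ATP-based luminescence (CellTiterGlo, 10 min ambient) reporting growth of fusion-defective ts yeast after 48 hours at 37C on glycerol/ethanol YPEG medium in the presence of compound.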
GLP-1R inv ag = GLP-1 receptor (human) inverse agonism; P43220; HEK293 GLP-1R CRE-luciferase, luminescence, 24 h; GLP-1R form is constitutively active; Potency, µM (series often up to 38.3 µM), for the others: at the top dose activity change, negative = inhibition, actives largely listed as inhibitors; hit rate 1.6% among 410,000; AID 624417; also: % is scaled to controls: 0 for no effect and ±100 for the full control effect; nearly all actives have a fitted effect of over 55% in size
Target sequence (P43220 whole entry, looked up): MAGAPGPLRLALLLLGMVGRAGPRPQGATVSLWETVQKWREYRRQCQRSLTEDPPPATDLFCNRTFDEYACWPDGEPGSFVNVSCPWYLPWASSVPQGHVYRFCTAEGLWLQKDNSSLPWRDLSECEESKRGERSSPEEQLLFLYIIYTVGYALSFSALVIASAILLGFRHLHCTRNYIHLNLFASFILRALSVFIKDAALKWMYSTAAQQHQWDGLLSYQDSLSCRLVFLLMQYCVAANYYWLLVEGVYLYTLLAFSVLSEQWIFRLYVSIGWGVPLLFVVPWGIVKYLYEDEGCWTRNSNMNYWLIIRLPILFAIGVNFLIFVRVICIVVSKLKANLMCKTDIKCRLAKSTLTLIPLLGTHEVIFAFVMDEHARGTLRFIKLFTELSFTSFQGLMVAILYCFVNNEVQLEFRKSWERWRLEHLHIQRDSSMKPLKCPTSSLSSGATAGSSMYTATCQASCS
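HEK293 cells stably co-expressing constitutively active GLP-1R and a cAMP-responsive luciferase reporter were seeded in DMEM with 10% Nu serum, given compounds after 12 h, and incubated 24 h at 37 deg C. Luminescence was then read.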
BRCA1 expr up = activators of BRCA1 expression; Potency, µM (doses to about 46.1 µM), inactives show at the top dose activation, most hits filed as activators; MCF7-BRCA1-FFLuc reporter, luminescence, 48 h; response scale: scaled: vehicle 0%, 10 µM genistein 100%; hit rate 1.1% among 380,000; AID 624202; also: nearly all actives have a fitted effect of over 80% in size
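Cells: MCF7-BRCA1-FFLuc, 2000/well. Exposure: 48 h, 37 °C, 5% CO2. Read: luminescence, 15 min post-substrate. Controls: genistein 10 microM (maximal activation), DMSO (neutral).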
GLP1R ag = activates the human GLP-1 receptor. Potency, µM (doses to about 45.6 µM), without a hit: top-dose activation, hits mostly activators. AID 624172. HEK293 GLP-1R CRE-luciferase, luminescence, 4-6 h; cells express a hypersensitive GLP-1R form. hit rate 0.007% among 380,000; also: % of control where 0% means no effect
* marks the source's active call; other numbers are inactive results; u = inconclusive; x = no result shown. Calls follow the shape of the dose curve; as a rule, active = well fitted curve in the direction sought with a large enough effect; inconclusive = small, poorly fitted or top-dose-only effect, or another doubt; inactive = no such curve, though single readings can be large; an effect the other way counts as inactive or inconclusive. Potency is read from the fitted curve at half-maximal effect.

SMILES | GLP1R cytotox | Mito fusion act | GLP-1R inv ag | BRCA1 expr up | GLP1R ag
NS(=O)(=O)c1ccc(CCNc2nn3c(-c4ccc(F)c(Cl)c4)cnc3s2)cc1 | -7% | x | 9% | -33% | -5%
COc1ccc(CNC(=O)/C=C/c2cc3c(cc2Br)OCO3)cc1 | -25% | 6% | -22% | 10% | -21%
Cc1cc(Br)ccc1OCc1nnc(-c2ccccc2)o1 | 1% | x | u | 13µM* | -2%
O=C(/C=C/c1ccccc1)NCCC1=CCCCC1 | -14% | 11% | u | u | 7%
Cc1ccc(C(=O)Nc2ccc(Cl)cc2C)c(Cl)c1 | -7% | 12% | -27% | 3.2µM* | 7%
CCN(C(=O)CSc1nnc(Nc2ccccc2)s1)C1CCS(=O)(=O)C1 (centres undefined) | 0% | -1% | 21% | 23% | -5%
COc1cccc(C2CC(c3cccs3)=NN2C(=O)CSc2nc3ccccc3o2)c1OC (centres undefined) | 3% | -12% | 6% | -2% | -8%
O=C(CCl)Nc1cccc(S(=O)(=O)NC2=NCCCCC2)c1 | 11µM* | x | u | -91% | -4%
CCC(C)N(C(=O)CSc1nnc(-c2ccco2)n1C)C1CCS(=O)(=O)C1 (centres undefined) | -1% | -6% | 32% | -2% | 0%
c1ccc(-c2cc3ccccc3nc2N2CCCC2)cc1 | 6% | 2% | 2.5µM* | -2% | -1%
Fc1ccccc1CSc1nnc(-c2cccnc2)o1 | 13% | -4% | 0% | 7.1µM* | 30%
Cc1cccc(C)c1NC(=O)CNC(=O)Cc1c[nH]c2ccccc12 | -3% | -6% | -21% | 9% | 3%
CCN(CC)c1ccc(/C=N/N2CCOCC2)c(O)c1 | -11% | 5% | 7% | 6.3µM* | 8%
Cn1c(=O)c2c(ncn2CC(=O)OCC(=O)Nc2ccc(F)cc2Cl)n(C)c1=O | -4% | x | -4% | -9% | -23%
CC(=O)c1ccc(NC(=S)NCCc2ccccn2)cc1 | -2% | -1% | 19% | 10µM* | -5%
Cc1ccc2c(COC(=O)c3n[nH]c4ccccc34)cc(=O)oc2c1 | u | 14% | 20% | 3.2µM* | 2%
OCCOCCNc1ncnc2c1c(-c1ccccc1)cn2-c1ccccc1 | -3% | 30% | 2% | -17% | 27%
CCCN(CC(=O)Nc1ccccc1OC)C(=O)CN1C(=O)NC2(CCCCC2)C1=O | 48% | -6% | 1% | -11% | 0%
CC(C)(C)c1nc(CN2CCCCC2)cc(CN2CCCCC2)c1O | u | -7% | -28% | -27% | 8%
Cc1cccc2cc(CN(Cc3ccccc3)C(=O)c3cccc(F)c3)c(Cl)nc12 | -6% | 3% | 11µM* | -23% | -2%
Cc1ccc(Oc2nnc(-c3cccs3)c3ccccc23)cc1C | -20% | 10% | u | -51% | -2%
O=C1NC(=O)C(Cc2cccc(Oc3ccccc3)c2)S1 (centres undefined) | -5% | 11µM* | u | 46% | -4%
CN1C(=O)C2C=CC1C1C(=O)N(c3ccccc3)C(=O)C21 (centres undefined) | -4% | 6.3µM* | -18% | 32% | -4%
Cc1nn(C)c(Nc2ccc(Br)cc2)c1Br | -19% | 6% | u | -59% | 9%
Cc1oc2cc3c(C(=O)N4CCCCC4)c(C)oc3cc2c1C(=O)N1CCCCC1 | -5% | -2% | -16% | 3.2µM* | -6%
SMILES | GLP1R cytotox | Mito fusion act | GLP-1R inv ag | BRCA1 expr up | GLP1R ag
CC(C)(C)CN1CCNC(=O)C1CC(=O)NCCc1cnn(-c2ccccc2)c1 (centres undefined) | 4% | 10% | 2% | 22% | 11%
O=C(Cc1ccc(F)cc1)Nc1nc(-c2ccc(F)cc2)cs1 | -5% | 6% | -31% | -12% | 6%
CN(C)S(=O)(=O)c1cccc(N=C2NN=C(c3ccccc3)CS2)c1 | u | -2% | 11µM* | -67% | -10%
O=C(CCN1C(=O)/C(=C/c2ccccc2)SC1=S)NCCc1ccc(O)cc1 | u | -2% | 5µM* | -59% | -5%
CCc1ccc(NC(=O)CCS(=O)(=O)c2ccc(Br)cc2)cc1 | -16% | -5% | -19% | -6% | 5%
O=C(C(Cc1ccccc1)n1cccc1)N1CCN(c2cccc(Cl)c2)CC1 (centres undefined) | -7% | 9% | 11µM* | -49% | -2%
CCOC(=O)N(C)c1c(CC)nc2c(OCc3ccc(OC(F)F)cc3)cccn12 | -14% | x | u | -25% | -1%
CCOc1cc(/C=N/N=C(N)N)ccc1OCc1ccc(Cl)cc1 | u | -8% | 11µM* | -83% | -32%
O=S(=O)(NC(=S)c1ccccc1)c1ccccc1 | 0% | x | -9% | -21% | -2%
Cc1cccc(OCCCn2c(=O)sc3ccccc32)c1 | 16% | 5% | u | u | 19%
COC(=O)C(Cc1ccc(OC(=O)c2ccccc2Cl)cc1)N1Cc2ccccc2C1=O (centres undefined) | 6% | 3% | u | 6.3µM* | -15%
Cc1cc(C)c(NC(=O)Nc2sc3nc4n(c(=O)c3c2C)CCC(C)CC4)c(C)c1 (centres undefined) | 8% | x | -5% | x | x
COc1ccc(C(=O)NCCN2CCOCC2)c(OC)c1 | 0% | -2% | 5% | -6% | 1%
O=C(O)c1cccc(CN2C(=O)c3ccccc3C2=O)c1 | -4% | -2% | 5% | -2% | 1%
CCN(C(C)=O)c1nnc(CSc2nc3ccccc3s2)s1 | -3% | 7% | 8% | 24% | 5%
COC(=O)c1[nH]c2cc(OC)ccc2c1NC(=O)CCN1CCN(Cc2ccc3c(c2)OCO3)CC1 | -8% | -2% | 1% | 2% | -1%
O=C(CN(C(=O)c1ccccc1Cl)C1CCCCC1)Nc1ccc(Cl)c([N+](=O)[O-])c1 | -18% | -1% | 4µM* | -89% | -14%
CCOC(=O)c1cc2sccc2n1CC(=O)N1CCc2ccccc21 | 5% | -3% | -17% | 16% | -4%
CCOC(=O)CNC(=S)N(Cc1cccs1)C1CCCCC1 | -1% | 1% | u | -5% | 4%
O=C(Nc1cccc(O)c1)c1cc(-c2cccs2)on1 | -3% | 23% | u | 43% | -1%
CN(C)S(=O)(=O)c1ccc(C(=O)Nc2ccccn2)cc1 | -2% | 3% | 6% | 14µM* | -2%
CC1(C(=O)OCC(=O)c2c[nH]c3ccccc23)CC1(Cl)Cl (centres undefined) | -16% | 19% | u | 8.9µM* | 11%
COC(=O)C(Cc1ccc(OC(=O)c2ccccc2C)cc1)N1Cc2ccccc2C1=O (centres undefined) | -15% | 14% | u | u | 9%
COc1cc(NC2c3ccccc3C(=O)N2Cc2ccccc2Cl)cc(OC)c1 (centres undefined) | -19% | 10% | 10µM* | -19% | 0%
